The values below come from PMC11062922 (Nature Chemical Biology, 2023).

Each structure is given as a SMILES string. Where two headings read alike, the source gives them in different places.

Parameters in all cases: species or system human, MV4-11 + K-562 + COLO205 + SK-N-BE2 + OVCAR-8
The test system of one test is ACAD11. The settings on record: read-out: apparent Kd; compound concentrations:100 nM and 1000 nM (sheet 'Samples'); n = 1.
For a further test, the system named is MAP2K1. The settings on record: read-out: apparent Kd; compound concentrations:100 nM and 1000 nM (sheet 'Samples'); n = 1.
A further test concerns CDK5. Conditions: read-out: apparent Kd, n = 1.
The test system of the next test is JAK1. Conditions: read-out: apparent Kd, n = 1.
Another test has as its system PRKCB. The settings on record: read-out: apparent Kd, n = 1.
In another test the test system is CDC7. The settings on record: read-out: apparent Kd, n = 1.
The test system of a further test is CDK6. The settings on record: read-out: apparent Kd, n = 1.
In the next test the test system is STK26. The settings on record: read-out: apparent Kd, n = 1.
A further test concerns NQO2. The settings on record: read-out: apparent Kd, compound concentrations: 100 nM and 1000 nM (sheet 'Samples'), n = 1.
The subject of another test is T1, DJA1.
T1 construct: gene DNAJA1
The settings on record: read-out: apparent Kd, compound concentrations: 100 nM and 1000 nM (sheet 'Samples'), n = 1.

The next test has as its system PIK3CA. The settings on record: read-out: apparent Kd, compound concentrations: 100 nM and 1000 nM (sheet 'Samples'), n = 1.
Another test deals with MAP4K1. The settings on record: read-out: apparent Kd, n = 1.
A further test has as its system NLK. The settings on record: read-out: apparent Kd; compound concentrations: 100 nM and 1000 nM (sheet 'Samples'), CATDS: 0.11088369265314001; n = 1.
The subject of another test is JAK2. The settings on record: read-out: apparent Kd; compound concentrations: 100 nM and 1000 nM (sheet 'Samples'), CATDS: 1.8350594186084E-2; n = 1.
The subject of a further test is ATR. The settings on record: read-out: apparent Kd; compound concentrations: 100 nM and 1000 nM (sheet 'Samples'), CATDS: 4.3166992032332097E-2; n = 1.
The test system of another test is IRAK4. Conditions: read-out: apparent Kd; compound concentrations:100 nM and 1000 nM (sheet 'Samples'); n = 1.
Setting [1] is: compound concentrations:100 nM and 1000 nM (sheet 'Samples').

On to `CS(=O)(=O)Nc1ccc(-c2ccnc3[nH]ccc23)cc1` [GSK993273A], for which the values for the potency estimated from few doses in the test with ACAD11 and in the test on MAP2K1 were 1040 nM and 1720 nM, respectively.

Turning to `COc1cc[nH]c1/C=C1\C(=O)Nc2ccc([N+](=O)[O-])c(N3CC[C@@H](O)C3)c21` [RO0504985-000], the potency estimated from few doses was 1470 nM with CDK5 (compound concentrations: 100 nM and 1000 nM (sheet 'Samples'), CATDS: 3.2036617578660199E-2); 1130 nM with JAK1 (compound concentrations: 100 nM and 1000 nM (sheet 'Samples'), CATDS: 3.4351644402230902E-2).

Consider `Cc1occc1-c1nc(N)c(OC[C@@H](N)Cc2c[nH]c3ccccc23)cc1-c1cc2c(C)n[nH]c2cn1` [GSK1660450B], for which, in the test on PRKCB (setting [1]), the potency estimated from few doses is 126 nM.

`NS(=O)(=O)c1ccc(N/C=C2\C(=O)Nc3ccc4ncsc4c32)cc1` [GW297361X]: the potency estimated from few doses is 1330 nM in the test on CDC7 (compound concentrations: 100 nM and 1000 nM (sheet 'Samples'), CATDS: 3.3579769325783403E-2); 772 nM in the test on CDK5 (compound concentrations: 100 nM and 1000 nM (sheet 'Samples'), CATDS: 4.1634678032953398E-2); 1200 nM with CDK6 (compound concentrations: 100 nM and 1000 nM (sheet 'Samples'), CATDS: 3.48419374837717E-2); 1050 nM with STK26 (compound concentrations: 100 nM and 1000 nM (sheet 'Samples'), CATDS: 3.6702057868443203E-2).

With `O=C1N=C(NCc2ccccc2Br)S/C1=C\c1ccc2ncccc2c1` [RO4506918-000], the potency estimated from few doses in the test with NQO2 (CATDS: 7.7702899171443504E-2) is 1480 nM.

`COc1ccc(Nc2nccc(NCCNC(=O)Nc3cc(C)ccc3C)n2)cc1` [GSK1379899A]: the figures for the potency estimated from few doses in the test with DJA1 (CATDS: 4.7532524958751397E-2) and in the test with PIK3CA (CATDS: 0.114925337657843) were 1320 nM and 250 nM, respectively.

Regarding `COc1cc[nH]c1/C=C1\C(=O)Nc2ccc(F)c(I)c21` [RO0281567-000], the potency estimated from few doses in the test on NQO2 (CATDS: 0.103820399985183) is 1830 nM.

On to `CNCC1CCn2c(c(C3=C(c4cn(C)c5ccccc45)C(=O)NC3=O)c3ccccc32)C1` (stereo not drawn) [RO0318676-000], for which, in the test with PRKCB (compound concentrations: 100 nM and 1000 nM (sheet 'Samples'), CATDS: 0.17130797334845299), the potency estimated from few doses is 28.9 nM.

Take `Cl.Nc1nc(-c2ccc3c(c2)C(=Cc2cc(Br)c(O)c(Br)c2)C(=O)N3)cs1` [GW407323A]: the potency estimated from few doses is 903 nM with CDC7 (compound concentrations: 100 nM and 1000 nM (sheet 'Samples'), CATDS: 3.34335879912959E-2); 1060 nM in the test with CDK5 (compound concentrations: 100 nM and 1000 nM (sheet 'Samples'), CATDS: 3.2075067944878903E-2); 734 nM in the test on NQO2 (CATDS: 3.5438928095243502E-2).

As to `Nc1nc(-c2ccc3c(N)n[nH]c3c2)cc(N2CCCC(NC(=O)c3ccccc3)C2)n1` (stereo not drawn) [GSK2286775B], the potency estimated from few doses was 1510 nM in the test with CDK6 (setting [1]) and 1830 nM in the test on MAP2K1.

For `NS(=O)(=O)c1ccc(NC=C2C(=O)Nc3ccc4ncsc4c32)cc1` [GW589933X], the potency estimated from few doses with CDC7 (compound concentrations: 100 nM and 1000 nM (sheet 'Samples'), CATDS: 1.6133442669584601E-2) was 2200 nM; with CDK5 (compound concentrations: 100 nM and 1000 nM (sheet 'Samples'), CATDS: 3.21718775388454E-2), 288 nM; with CDK6 (compound concentrations: 100 nM and 1000 nM (sheet 'Samples'), CATDS: 2.1682770776227499E-2), 765 nM; in the test on MAP4K1 (compound concentrations: 100 nM and 1000 nM (sheet 'Samples'), CATDS: 1.8829734427402701E-2), 1190 nM; with STK26 (compound concentrations: 100 nM and 1000 nM (sheet 'Samples'), CATDS: 5.6823828903644298E-2), 94.3 nM.

As for `NS(=O)(=O)c1cccc(-c2ccc3c(NC(=O)C4CC4)n[nH]c3c2)c1` [SB-741905], the potency estimated from few doses was 1780 nM in the test on DJA1 (CATDS: 0.110749292558391), 1780 nM in the test on NLK and 301 nM in the test with PIK3CA (CATDS: 0.24789463028651901).

With `Cn1cc(C2=C(c3c(S(C)=O)n(C)c4ccccc34)C(=O)NC2=O)c2ccccc21` (stereo not drawn) [RO0317379-000], in the test on NQO2 (CATDS: 0.10247036288978301), the potency estimated from few doses was 1820 nM.

For `COc1cc[nH]c1/C=C1\C(=O)Nc2ccc(F)c(C#C[C@@H](O)[C@@H](N)[C@@H](C)O)c21` [RO0283120-000], the potency estimated from few doses in the test with CDK5 (setting [1]) was 1070 nM; with CDK6 (setting [1]) it was 1140 nM; with JAK1 (setting [1]), 468 nM; with MAP4K1 (setting [1]) it was 1060 nM.

Take `CCn1c(-c2nonc2N)nc2cncc(C(=O)N3CC[C@H](N)C3)c21.Cl` [SB-772077-B]: the potency estimated from few doses in the test with PRKCB (setting [1]) is 752 nM.

Regarding `Nc1nccc(-c2ccc3c(N)n[nH]c3c2)n1` [GSK1034945A], the potency estimated from few doses in the test on CDC7 (setting [1]) is 1420 nM; with CDK6 (setting [1]) it was 2150 nM.

In the case of `NS(=O)(=O)c1ccc(N/N=C2\C(=O)Nc3ccc4ncccc4c32)cc1` [GW305178X], the potency estimated from few doses in the test on CDK5 (compound concentrations: 100 nM and 1000 nM (sheet 'Samples'), CATDS: 5.4245718700327898E-2) is 776 nM; in the test on STK26 (compound concentrations: 100 nM and 1000 nM (sheet 'Samples'), CATDS: 3.9228488204277198E-2), 2190 nM.

Consider `Cl.Cl.NCC(NC(=O)c1cc(-c2ccnc3[nH]ccc23)cs1)c1ccccc1.NCC(NC(=O)c1cc(-c2ccnc3[nH]ccc23)cs1)c1ccccc1` (stereo not drawn) [GSK1229959A], for which the potency estimated from few doses in the test with JAK2 is 1230 nM.

Regarding `CCC(CC)(CC)n1cnc2c(N)ncnc21` [SKF-97620], the potency estimated from few doses with ATR is 432 nM; with PIK3CA (CATDS: 0.13947400940733601), 53.9 nM.

`Cn1cc(C=C2C(=O)Nc3cccnc32)c2ccccc21` [GW441756X]: the potency estimated from few doses with JAK1 (compound concentrations: 100 nM and 1000 nM (sheet 'Samples'), CATDS: 0.22655128290916701) is 1250 nM.

As to `CCn1c(-c2nonc2N)nc2cncc(Br)c21` [SB-738004], the potency estimated from few doses in the test with CDC7 (setting [1]) was 655 nM; in the test on PRKCB (setting [1]), 1350 nM.

For the molecule `CN[C@H](C#Cc1c(F)ccc2c1/C(=C/c1[nH]ccc1OC)C(=O)N2)CO.Cl` [RO0283049-001], the potency estimated from few doses in the test on CDK6 (compound concentrations: 100 nM and 1000 nM (sheet 'Samples'), CATDS: 1.9484263699736298E-2) was 2150 nM; in the test with JAK1 (compound concentrations: 100 nM and 1000 nM (sheet 'Samples'), CATDS: 9.7447783313560105E-2), 49.7 nM; with MAP4K1 (compound concentrations: 100 nM and 1000 nM (sheet 'Samples'), CATDS: 2.1208459408743999E-2), 1460 nM.

Regarding `CN(C)c1ccc2c(c1)/C(=C/Nc1ccc(S(N)(=O)=O)cc1)C(=O)N2` [GW416469X], the potency estimated from few doses is 1420 nM with DJA1 (CATDS: 7.6568205350202298E-2); 245 nM in the test on PIK3CA (CATDS: 0.16808925824439999); 1550 nM in the test on STK26 (compound concentrations: 100 nM and 1000 nM (sheet 'Samples'), CATDS: 7.4408225949633894E-2).

In the case of `O=C(Nc1n[nH]c2nc(-c3ccccc3O)ccc12)C1CC1` [SB-711880], in the test on IRAK4, the potency estimated from few doses is 958 nM.

`Nc1nc(-c2ccc3c(N)n[nH]c3c2)cc(N2CCCCC2)n1` [GSK2228768A]: the potency estimated from few doses in the test on STK26 (setting [1]) was 1330 nM.
